HSP90 inh: HSP90 inhibitors, primary screen, cell lysate, luminescence; Rabbit reticulocyte lysate, luciferase refolding luminescence, 3 h; inhibition, % at 5.6 µM; 290,000 tested, 0.91% active; AID 1789, 2009;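 active means inhibition above the screen-wide mean plus 3 SD, computed separately per campaign, cut at about 16% in these data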;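 further: 0% = DMSO wells and 100% = 60 µM geldanamycin wells; inhibitors lower the luminescence because luciferase stays unfolded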
HSF1 inh: HSF1 inhibitors in luciferase reporter cells, primary screen, cell-based, NIH3T3, luminescence; activity change, negative = inhibition, % at 7.5 µM (by protocol); NIH3T3-HGL HSE-luciferase, MG132-induced, luminescence 8 h; active compounds read low; AID 2098, 2009; 300,000 tested, 0.77% active;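 active means more than half of replicate wells show activity change below -50%, luminescence cut by over half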;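 further: luciferase reports HSF-1 transcriptional activity via heat shock element; 0% = median of DMSO wells and -100% = zero luminescence signal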
NR0B1 inh: DAX1 (NR0B1) inhibitors, primary screen, cell-based, HEK293, Gal4-DAX1, luciferase luminescence; Nuclear receptor subfamily 0 group B member 1 (Homo sapiens), P51843; HEK293 Gal4-DAX1 luciferase reporter; inhibition, % at 6.75 µM; 340,000 tested, 0.99% active; AID 504766, 2011;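 active means inhibition above the mean over all tested compounds plus 3 SD, cut at about 4.2% in these data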;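 further: 0% = DAX1-transfected cells with DMSO and 100% = empty-vector control cells with DMSO; inhibition shows as a rise in luminescence from relieved DAX1 repression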
GAA850 FXN act: FXN promoter activators, primary screen, cell-based, luciferase luminescence, HEK293 lucGAA850 | HEK293 lucGAA850 FXN promoter luciferase reporter, 24 h; percent of 10 µM SAHA response | 360,000 tested, 0.56% active | AID 540364, 2011 | activation, % at 6 µM;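 active means activation above the average of all compounds screened plus 3 SD, cutoff fixed separately per campaign, cut at about 7.5% in these data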;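 further: 0% = DMSO wells and 100% = 10 µM SAHA wells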
AHR activator: AHR activators, primary screen, cell-based, luminescence, luciferase reporter, human; Aryl hydrocarbon receptor (Homo sapiens), P35869; AHR-responsive luciferase reporter cells; activation, % at 5 µM; 320,000 tested, 2.5% active; AID 2796, 2010; in the data active means activation above about 47%;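 further: 0% = vehicle wells and 100% = reference agonist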
Target sequence (P35869 whole entry, looked up): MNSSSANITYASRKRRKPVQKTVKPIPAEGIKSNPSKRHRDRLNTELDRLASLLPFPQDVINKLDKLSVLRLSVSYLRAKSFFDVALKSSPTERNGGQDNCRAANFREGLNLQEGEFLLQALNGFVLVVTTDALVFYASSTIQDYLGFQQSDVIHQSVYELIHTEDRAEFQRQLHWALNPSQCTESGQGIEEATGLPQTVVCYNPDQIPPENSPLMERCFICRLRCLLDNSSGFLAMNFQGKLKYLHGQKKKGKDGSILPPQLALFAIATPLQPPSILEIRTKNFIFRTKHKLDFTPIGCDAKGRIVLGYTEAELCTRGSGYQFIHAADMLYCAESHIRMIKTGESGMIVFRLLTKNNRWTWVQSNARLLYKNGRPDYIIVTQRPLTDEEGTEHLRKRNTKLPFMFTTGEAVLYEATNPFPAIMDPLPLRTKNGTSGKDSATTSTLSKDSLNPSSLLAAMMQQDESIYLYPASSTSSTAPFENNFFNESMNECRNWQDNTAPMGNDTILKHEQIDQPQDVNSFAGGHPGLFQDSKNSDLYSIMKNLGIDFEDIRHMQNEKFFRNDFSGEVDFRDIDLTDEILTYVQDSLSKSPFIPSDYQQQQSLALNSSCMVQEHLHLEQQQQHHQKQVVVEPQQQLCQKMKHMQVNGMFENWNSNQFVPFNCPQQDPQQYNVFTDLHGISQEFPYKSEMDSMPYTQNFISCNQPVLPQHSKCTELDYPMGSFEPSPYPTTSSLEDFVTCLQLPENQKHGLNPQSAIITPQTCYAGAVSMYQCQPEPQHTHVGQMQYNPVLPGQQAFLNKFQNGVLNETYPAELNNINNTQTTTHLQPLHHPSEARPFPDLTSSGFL
HSF-1 act: HSF-1 activators, primary screen, NIH3T3-HGL cells, MG132 stress, luminescence, single point; NIH3T3-HGL HSF-1 luciferase reporter, 8 h; 100% = twice DMSO control signal; activation, % at 9 µM; 300,000 tested, 1.7% active;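 active means mean replicate activation of at least 50% with a set share of replicates each reaching 50%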;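 further: 0% = median of the neutral control wells and 100% = twice that signal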
* hit, by the source's call; nt = no result shown. Shown are actives, neighbours in structure and some others; about 5.9% of the full set was active somewhere.

SMILES	HSP90 inh	HSF1 inh	NR0B1 inh	GAA850 FXN act	AHR activator	HSF-1 act
COCCCNC(=O)c1cc(OC)c(OC)c(OC)c1	-1	-2	1	-1	2	2
CC(=O)c1ccc(NC(=O)C2CC2c2ccccc2)cc1 (stereo unspecified)	nt	-3	-1	2	7	5
COc1ccc(NC(=S)Nc2ccc3nc(C)c(C)nc3c2)cc1	0	1	3	-2	17	-5
CSCCC(NC(=O)COc1ccccc1)C(=O)N1CC(C)CC(C)C1 (stereo unspecified)	nt	nt	0	1	2	nt
N/C(=N\OC(=O)c1cccc2ccccc12)c1ccncc1	-6	31	3	2	67*	40
COc1ccc(NS(=O)(=O)c2cc(NC(=O)c3cccc(OCc4c(C)noc4C)c3)ccc2OC)cc1	4	18	-2	-2	-4	57*
O=C(OCC(=O)N1CCOCC1)c1ccccc1Cc1ccccc1	11	27	3	4	-1	74*
COc1ccccc1C(=O)Nc1cccc(N(C)S(C)(=O)=O)c1	0	8	2	2	51*	50*
COc1ccccc1-c1c(C#N)c(N)nc2c1CCc1ccccc1-2	4	41	-2	0	20	60*
Nc1nn2cc(-c3ccccc3)nc2c2ccccc12	8	30	2	7	46	58*
CCOC(=O)C1=CN(Cc2cccc(F)c2)S(=O)(=O)N(CC)C1CCc1ccccc1 (stereo unspecified)	nt	nt	1	-1	nt	nt
N#C/C(=C/c1ccc(N2CCCCCC2)o1)c1ccc(F)cc1	2	93	-2	3	-5	114*
Cc1ccc(S(=O)(=O)Nc2cccc(-n3cnnn3)c2)cc1C	1	-1	-1	-1	7	-17
COc1ccc(Cl)cc1NC(=O)CN(C)C(=O)CCNC(=O)c1ccccc1OC	nt	nt	0	0	0	nt
Cc1cccc(C)c1C(O)c1ncc(-c2ccccc2C(F)(F)F)[nH]1 (stereo unspecified)	nt	nt	nt	1	nt	nt
C/C(=N/NC(=O)c1sc(NS(=O)(=O)c2ccccc2)nc1C)c1sc(N)nc1C	3	0	0	1	3	24
Brc1ccc(C2=Nn3c(nnc3-c3n[nH]c4c3CCC4)SC2)cc1	-1	3	-2	0	78*	-2
COCCCN1C(=O)C(CC(=O)NCCc2ccccn2)CC(C(=O)N2CCOCC2)=C1C (stereo unspecified)	nt	nt	1	1	nt	nt
CCOc1cc(C=NN2CCCCCC2)ccc1O	nt	nt	-1	3	nt	nt
CCCCc1ccc(NC(=O)Nc2cc(C)nn2C)cc1	-6	-2	-1	1	3	-1
CCOC(=O)/C(C#N)=C/C1=C(N2CCCC2)CC(C)(CC)OC1 (stereo unspecified)	1	-1	1	2	3	2
Nc1ccc2nc(CCc3ccccc3)[nH]c2c1	-3	11	1	3	16	31
CCCCCN1C(=O)/C(=C/c2c(N3CCc4ccccc4C3)nc3ccccn3c2=O)SC1=S	nt	-24	6.0*	7	33	-28
CCc1nc2ccc(C(=O)N(C)CCCN(C)C)cn2c1N(C)CCCc1ccccc1	nt	nt	nt	-1	nt	nt
O=C(O)/C=C/C(=O)Nc1cc(F)ccc1F	-1	-72*	1	1	-1	-77
SMILES	HSP90 inh	HSF1 inh	NR0B1 inh	GAA850 FXN act	AHR activator	HSF-1 act
Cc1ccc(/C=C/c2ccc3cccc(O)c3n2)s1	6	51	4	4	36	85*
CN(CC(=O)Nc1cccc(F)c1)C(=O)/C=C/c1cc(Br)ccc1OC(F)F	nt	8	-1	-1	3	9
CC(=O)c1cccc(S(=O)(=O)N2CCn3cccc3C2C)c1 (stereo unspecified)	nt	nt	0	1	9	nt
C[C@]12C=CC(=O)C=C1CC[C@@H]1C2C(O)C[C@@]2(C)C1CC[C@]2(O)C(=O)COC(=O)CCC(=O)NC(CC(=O)O)C(=O)O (stereo partly specified)	-1	-49	0	7	6	-49
CCOC(=O)c1ccc(NC(=S)N2CCCC(C)C2)cc1 (stereo unspecified)	0	26	2	1	-3	62*
C/C(=N\Nc1nc(N)cc(Cl)n1)c1cccc(N)c1	1	6	0	7	65*	-7
Cc1cc(NS(=O)(=O)c2ccc(NC(=O)COc3ccc(C#N)cc3)cc2)nc(C)n1	nt	nt	1	0	2	nt
O=C(N/N=C/c1c(Cl)cccc1Cl)c1ccccc1F	-6	0	-1	4	60*	4
CCN(CC)Cc1c(O)ccc2cc(-c3nc4ccccc4n3C)c(=O)oc12	-2	25	1	-2	5	68*
Cc1cc(Nc2cc(F)ccc2C)n2nc(C)nc2n1	-6	-2	3	0	28	1
COc1ccc(NC(=O)c2cc(-c3ccccc3Cl)on2)cc1OC	1	5	-2	1	-9	2
CC1Oc2ccccc2OC1C(=O)Nc1ccccn1 (stereo unspecified)	-4	-7	0	1	68*	-25
Cc1cc(OC(=O)c2cccc(C(F)(F)F)c2)c([N+](=O)[O-])c(=O)[nH]1	-1	0	0	0	-1	3
O=C(Nc1nc2nccc(-c3ccccc3)n2n1)C(Cl)(Cl)Cl	-1	2	2	4	54*	19
COc1ccc(OC)c(NC(=O)/C=C/c2ccccc2[N+](=O)[O-])c1	-3	-5	-1	4	71*	-1
O=C(CSc1nnc(-c2ccncc2)n1Cc1ccco1)OC1CCCCC1	-4	7	0	0	1	-4
CN(c1ccccc1)c1nc(N)c([N+](=O)[O-])c(N2CCCCCC2)n1	0	51	0	4	8	78*
CC(=O)Nc1ccc(S(=O)(=O)NCCc2ccc3c(c2)OCCO3)cc1	nt	nt	1	-1	nt	nt
CN(C(=O)c1cc(C(=O)N(C)c2ccccc2)cc([N+](=O)[O-])c1)c1ccccc1	-1	-2	4.3*	-1	2	-5
CC1=Nc2ccc(C)c3nc(C)cc(c23)N1c1ccc(C)cc1	-1	-53*	-1	3	28	-64
COC(=O)C1(Cc2ccccc2)NC(c2ccccc2C)C2C(=O)N(c3ccc4c(c3)OCO4)C(=O)C21 (stereo unspecified)	-1	-73*	0	-6	3	-80
COc1ccccc1-c1nnc(NC(=O)OCC(C)C)s1	-1	-1	0	1	64*	-5
COc1cc(NC(=O)CN(C)S(=O)(=O)c2ccc3c(c2)CC(C)N3C(C)=O)cc(OC)c1 (stereo unspecified)	4	-84*	0	-1	3	-88
COC(=O)c1ccc(OC(=O)CCN2c3ccccc3Sc3ccccc32)cc1	6	14	-1	0	2	27
